Screening data as filed in PubChem.
PriA SSB inh – inhibitors of Klebsiella pneumoniae PriA binding to SSB C-terminal tail; AlphaScreen SSBct-PriA binding, biotinylated peptide; inhibition, % at 33 µM; actives 0.6% (n = 430,000); AID 1272365; in the data active = inhibition mostly above about 37%, no sharp cut-off; inactive = mostly below about 20%;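 note: plate controls were negative control peptide for no effect and reference peptide for full effect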
Anthrax LF prot – inhibitors of Bacillus anthracis lethal factor protease. actives 0.12% (n = 360,000). multiplex microsphere protease cleavage assay, LF. P15917. inhibition, % at 10 µM; note: plate controls were buffer without enzyme for full effect and enzyme alone for no effect
Target sequence (P15917 whole entry, looked up): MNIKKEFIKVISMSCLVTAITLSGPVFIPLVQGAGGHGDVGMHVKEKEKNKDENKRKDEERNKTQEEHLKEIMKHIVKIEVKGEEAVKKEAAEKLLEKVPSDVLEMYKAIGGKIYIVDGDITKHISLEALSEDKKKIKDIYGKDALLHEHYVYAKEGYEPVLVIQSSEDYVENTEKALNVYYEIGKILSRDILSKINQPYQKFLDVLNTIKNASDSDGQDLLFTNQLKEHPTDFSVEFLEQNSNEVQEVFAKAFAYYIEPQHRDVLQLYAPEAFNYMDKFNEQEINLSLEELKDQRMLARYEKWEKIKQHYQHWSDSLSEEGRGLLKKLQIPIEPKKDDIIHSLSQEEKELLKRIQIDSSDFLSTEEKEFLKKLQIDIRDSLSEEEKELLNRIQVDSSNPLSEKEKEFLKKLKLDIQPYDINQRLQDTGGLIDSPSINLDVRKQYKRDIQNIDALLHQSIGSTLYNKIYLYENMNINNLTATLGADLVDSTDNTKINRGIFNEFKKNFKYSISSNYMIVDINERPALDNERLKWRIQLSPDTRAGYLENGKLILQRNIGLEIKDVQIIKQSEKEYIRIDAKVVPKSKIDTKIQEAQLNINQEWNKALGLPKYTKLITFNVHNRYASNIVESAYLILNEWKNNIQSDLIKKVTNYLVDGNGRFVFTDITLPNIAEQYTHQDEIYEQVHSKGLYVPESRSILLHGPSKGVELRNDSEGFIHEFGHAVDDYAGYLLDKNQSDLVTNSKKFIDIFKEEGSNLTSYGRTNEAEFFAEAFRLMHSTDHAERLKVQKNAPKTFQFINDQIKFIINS
BoNT A protease – blocks Botulinum neurotoxin A light chain protease. multiplex microsphere protease substrate cleavage, flow cytometry. inhibition, % at 10 µM. actives 0.17% (n = 360,000); note: plate controls were buffer without enzyme for full effect and enzyme alone for no effect
BoNT-F LC inh – blocks Botulinum neurotoxin F light chain protease; Multiplex microsphere protease cleavage assay, flow cytometry; inhibition, % at 10 µM; actives 0.22% (n = 360,000); AID 588497; in the data active = inhibition above about 35%, passing the limit was not always enough; inconclusive = no clear call, values can overlap the other calls; note: plate controls were buffer without enzyme for full effect and enzyme alone for no effect
Bead autofluor – flagged as autofluorescent in microsphere protease counterscreen | compound autofluorescence counterscreen, microsphere flow cytometry; active compounds read high | fluorescence intensity (concentration not given with the values) | actives 3.1% (n = 360,000) | AID 624483; in the data active = fluorescence intensity above about 16000; inconclusive = no clear call, values can overlap the other calls
Numbers without * were called inactive; ? = inconclusive; nt = no result given; ! = a repeat was not active. Only some compounds are listed: those with a hit (about 3.1% of all), similar ones and a draw of the others. Cut-off read from the data, not from the text of the source, unless noted: active = inhibition above about 30%; inconclusive = no clear call, values can overlap the other calls; inactive = below that.

SMILES	PriA SSB inh	Anthrax LF prot	BoNT A protease	BoNT-F LC inh	Bead autofluor
COc1ccc(CC(=O)NN=Cc2cc(Br)c(O)c(Br)c2)cc1	-7.0	nt	nt	nt	nt
Cc1ccc(-c2cc(C(=O)N3CCC(NC(=O)c4cccc(N(C)C)c4)CC3)[nH]n2)c(C)c1	48.0*	nt	nt	nt	nt
Cn1c(=O)c2c(nc(Sc3ncccn3)n2Cc2ccccc2Cl)n(C)c1=O	-9.9	-2.2	6.3	7.4	18229*
Cc1cc(C(=O)NCC(O)(c2cccs2)C2CC2)c(C)o1 (stereo unspecified)	-11.0	nt	nt	nt	nt
Nc1c(C(=O)NCc2ccc(F)cc2)c2nc3ccccc3nc2n1CCCN1CCOCC1	-26.8	2.1	4.5	-1.6	23744*
O=C(CCl)NCc1c(Cl)cccc1-n1cccc1	7.4	2.6	-0.1	-3.1	22575*
COc1cccc(C(=O)N(Cc2cc3cc(C)ccc3[nH]c2=O)CC2CCCO2)c1 (stereo unspecified)	0.4	-14.6	?	?	?
Cc1[nH]nc(N=CC2=C(O)CC(C)(C)CC2=O)c1-c1ccc(Cl)cc1	-8.0	2.6	?	-5.9	20907*!
CC(=O)c1ccc(C(=O)N(CCCn2ccnc2)c2nc3c(C)cc(C)cc3s2)cc1	49.0*	nt	nt	nt	nt
CCOc1ccc(N2CC(=O)N(c3ccc(OCC)cc3)CC2=O)cc1	-2.1	-1.3	1.2	2.5	22131*
COC(=O)Nc1ccc(=O)n(Cc2c(Cl)cccc2Cl)c1	11.8	-1.8	-1.3	-7.1	23829*
COc1ccc(NS(=O)(=O)Cc2ccccc2Cl)cn1	-9.0	0.5	?	-7.6	23973*
COc1cc2c(cc1OC)CN(C(=O)CCOc1ccccc1)CC2	-3.5	-2.3	0.7	10.6	3694
Cc1ccc(OC2CCN(C(=O)c3cnn(-c4ccccc4)n3)CC2)nn1	-4.0	nt	nt	nt	nt
Cc1nnc(SCc2ccc3c(c2)OCO3)s1	-19.0	-8.0	2.8	3.2	21079*
COc1cccc(N2CCN(C(=O)C3CCN(S(=O)(=O)N4CCCC4)CC3)CC2)c1	-19.0	nt	nt	nt	nt
O=C(/C=C/c1ccccc1)NCCn1ncc2c(NCCc3ccccc3)ncnc21	-7.0	nt	nt	nt	nt
CCC(CO)Nc1ncnc2c1cnn2-c1ccc(Cl)cc1 (stereo unspecified)	-17.5	-0.5	0.3	2.7	6159
O=C(Oc1ccc(-c2cn3c(n2)SCC3)cc1)c1ccccc1	0.0	-6.0	5.2	3.7	20792*
Cc1ccc(/C=C2/SC(=S)N(N)C2=O)o1	41.0	nt	nt	nt	nt
CCOC(CNC(=O)c1ccc(N2CCc3ccccc32)c([N+](=O)[O-])c1)OCC	63.0*	-1.9	-0.3	-5.7	2581
CC(=O)C(=NNc1ccc(Cl)cc1Cl)Sc1cccc2cccnc12	72.7*	nt	nt	nt	nt
O=C(CCS(=O)(=O)Cc1ccc(Cl)cc1)NCCCN1CCN(c2ccccc2F)CC1	-3.0	-0.2	-3.4	-5.5	22031*
Cc1ccc(C2C(=O)N(C3CCCC3)CC(=O)N2CC2COc3ccccc3O2)cc1 (stereo unspecified)	-9.7	-5.6	8.6	9.1	19758*
COc1c(OC(C)=O)ccc(/C=C/c2ccc3ccccc3n2)c1[N+](=O)[O-]	27.5	0.7	-1.4	-5.6	23285*
SMILES	PriA SSB inh	Anthrax LF prot	BoNT A protease	BoNT-F LC inh	Bead autofluor
O=C1c2ccccc2C(=O)C12Cc1ccccc1N1CCN(c3ccccc3)CC12 (stereo unspecified)	3.5	-10.8	-0.4	-0.1	4508
N#Cc1cccc(C(=O)N2CCC(CSC3=NCCS3)CC2)c1	-12.0	nt	nt	nt	nt
O=[N+]([O-])c1ccc(O)c(C=NNC2=NS(=O)(=O)c3ccccc32)c1	51.2*	nt	nt	nt	nt
CCc1cc(C(=O)OC)c(N2C(=O)C3C4C=CC(C4)C3C2=O)s1 (stereo unspecified)	1.0	-1.2	-0.1	-2.7	23671*
O=[N+]([O-])c1ccc(N2CCCCCC2)c2ncccc12	42.0*	1.9	3.2	-5.0	2625
Cc1cc(NC(=O)c2cccc3ccccc23)ccc1N1CCCCC1=O	-13.0	nt	nt	nt	nt
CCN(CC)S(=O)(=O)c1ccc(C(=O)NC2=NCCS2)cc1	-4.5	-5.2	0.2	-3.5	4122
C#CCOCCOCCOCCNc1nc(N2CCN(C(=O)CCCCCCCCCCNC(=O)[C@H]([C@@H](C)CC)n3cc(CCCCN=C(N)N)nn3)CC2)nc(N2CCN(C(=O)CCCCCCCCCCNC(=O)[C@H](CO)n3cc(CCCCCN)nn3)CC2)n1	39.3*	-10.8	0.0	-64.5	4275
C/C=C/c1c(F)c(F)c(Oc2ccc(C(=O)O)cc2)c(F)c1F	-19.1	-7.0	2.9	2.3	21781*
CCn1nc(C)cc1C(=O)Nc1ccc(SC)cc1	-9.0	nt	nt	nt	nt
CC(C)OCc1ccc(C(=O)Nc2ccccc2-c2ccc(=O)n(C)n2)o1	-23.0	nt	nt	nt	nt
O=C(/C=C/c1ccco1)NC(=S)Nc1ccccc1N1CCOCC1	21.4	1.0	0.4	0.1	23214*
O=C(CCN1CCc2ccccc21)c1ccc2c(c1)OCCO2	47.6*	?	?	?	1741
COc1ccc([N+](=O)[O-])cc1NC(=O)c1c[nH]c(=O)n(-c2ccc(OC)c(OC)c2)c1=O	-2.0	nt	nt	nt	nt
COc1c(C)cc(S(=O)(=O)NCC2CCN(c3ccncc3)CC2)cc1C	-3.0	nt	nt	nt	nt
O=C(CCc1ccc(-c2ccc(Cl)cc2)o1)Nc1ccccc1F	-12.0	nt	nt	nt	nt
C=CCn1c(N)c(C(=O)NCc2ccco2)sc1=S	9.8	-5.9	-1.9	-2.9	21000*
COc1ccc(-c2nn(-c3ccccc3)cc2/C=C2/SC(=S)N(CCC(=O)O)C2=O)cc1	1.8	5.0	-3.1	-10.3	2874
CC(=O)Nc1ccc(NC(=O)COc2cccc3c2OC(C)(C)C3)cc1	4.1	-0.1	-0.3	1.8	3279
COC(=O)c1ccc(Cl)c(NC(=O)CN2CCOCC2)c1	-18.5	-0.9	1.1	-2.5	2852
CCc1cc(-c2nc(N)nc(C(F)(F)F)c2-c2ccc(Br)cc2)c(O)cc1OC	4.0	nt	nt	nt	nt
O=C(CSc1nnc2ncccn12)N1CCCCCC1	-0.2	-4.2	-1.3	-4.6	23133*
CC(C)(C(=O)c1ccccc1)/[N+]([O-])=C/c1ccc(Br)cc1	-12.1	-3.7	2.8	6.7	22272*
Cc1ccccc1Cn1ccc(-c2ccc(Cl)cc2)c(C#N)c1=O	-1.3	-3.6	0.5	-3.8	23457*
Cc1ccccc1OC(=O)CCC(=O)OCCCC(F)(F)C(F)(F)F	-41.6	-2.1	-1.6	-18.5	8375
SMILES	PriA SSB inh	Anthrax LF prot	BoNT A protease	BoNT-F LC inh	Bead autofluor
N#CCn1c(Cc2ccccc2)nc2ccccc2c1=O	-2.1	-13.2	2.7	?	3748
CC1=NNC(=O)C1CCC(=O)NN=Cc1ccccc1[N+](=O)[O-] (stereo unspecified)	-5.3	nt	nt	nt	nt
CCSc1nnc2n1C(C)(C)Cc1ccccc1-2	-1.1	0.3	-0.1	1.3	2678
COc1cccc(N(CC(=O)NC(C)(C)C)C(=O)C2CSC(=O)C2)c1 (stereo unspecified)	-35.5	-0.7	0.6	-0.5	20419*
c1ccc(Cc2nn3c(Cn4nnc5ccccc54)nnc3s2)cc1	-18.4	-1.1	?	-1.4	22542*
O/N=C/c1ccc2ccccc2n1	nt	-9.5	-1.8	40.7*	3713
Cc1cc([N+](=O)[O-])ccc1NC(=O)C(=O)N1CCC(O)CC1	2.0	nt	nt	nt	nt
CCOc1ccc(NC(=O)C2=Cc3cc(OC)ccc3OC=C2)cc1	-3.0	nt	nt	nt	nt
CCc1nc(N2CCCCC2C(=O)O)c2oc3ccccc3c2n1 (stereo unspecified)	-10.4	-5.4	-1.2	4.4	4994
